The full data set covers some 8,800 targets. This sample favours those with a hit. About 0.5% of all pairs of compound and target were hits. Values without a mark were called inactive.
Legend:
Experiment in all cases: log2 fold change, soluble protein after heating vs DMSO (PISA); higher = thermal stabilisation; K562 lysate, 10 uM; active = over 0.2 and 3.5 SD of the protein, either way, in both replicates (recomputed)
[1] = compound: Cc1cn(-c2cc(NC(=O)c3ccc(C)c(Nc4nccc(-c5cccnc5)n4)c3)cc(C(F)(F)F)c2)cn1 [nilotinib]
How it was run: (§1)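 Values give the log-two fold change in thermal stability against solvent controls, from duplicates. Crude K562 extract at 1 mg/mL protein, made by dounce homogenisation in PBS pH 7.4 with 1 mM MgCl2, was treated with 10 μM compound for 30 min. After 3 min heating across 48°C-58°C, aliquots were pooled, adjusted to 0.5% NP-40 at 4°C and centrifuged at 21,000xg for 90 min. The supernatant was measured by TMTpro 16plex LC-MS/MS with channel sums equalised.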

[2] = compound: Cc1nc(Nc2n[nH]c3c2CN(C(=O)N[C@H](CN(C)C)c2ccccc2)C3(C)C)c2sccc2n1
How it was run: as §1

[3] = compound: Cc1nc(Nc2ncc(C(=O)Nc3c(C)cccc3Cl)s2)cc(N2CCN(CCO)CC2)n1 [dasatinib]
How it was run: as §1

[4] = compound: Cc1ncc(-c2ccnc(Nc3ccc(S(C)(=O)=O)cc3)n2)n1C(C)C
How it was run: as §1

[5] = compound: Cn1cc(-c2ccc3c(c2)CCN3C(=O)Cc2cccc(C(F)(F)F)c2)c2c(N)ncnc21
How it was run: as §1

[6] = compound: Cn1cc(CNCC2CCN(c3ncc(C(=O)NO)cn3)CC2)c2ccccc21 [quisinostat]
How it was run: as §1

[7] = compound: Cn1cncc1[C@@](N)(c1ccc(Cl)cc1)c1ccc2c(c1)c(-c1cccc(Cl)c1)cc(=O)n2C [tipifarnib]
How it was run: as §1

[8] = compound: NC(=O)Nc1cc(-c2cccc(F)c2)sc1C(=O)N[C@H]1CCCNC1
How it was run: as §1

[9] = compound: NC(=O)c1cnc(N[C@@H]2CCCC[C@@H]2N)nc1Nc1cccc(-n2nccn2)c1
How it was run: as §1

[10] = compound: NC1(c2ccc(-c3nc4ccn5c(=O)[nH]nc5c4cc3-c3ccccc3)cc2)CCC1
How it was run: as §1

[11] = compound: NCC(=O)Nc1ccc(-n2nc(C(F)(F)F)cc2-c2ccc3c(ccc4ccccc43)c2)cc1
How it was run: as §1

[12] = compound: O=C(CCCCCCC(=O)Nc1ccccc1)NO [vorinostat]
How it was run: as §1

[13] = compound: O=C(O)c1ccc2c(c1)nc(Nc1cccc(Cl)c1)c1ccncc12 [silmitasertib]
How it was run: as §1

[14] = compound: O=C1NC(=O)C(c2cnc3ccccn23)=C1c1cn2c3c(cc(F)cc13)CN(C(=O)N1CCCCC1)CC2
How it was run: as §1

[15] = compound: c1cn2cc(-c3ccc4cn[nH]c4c3)nc(Nc3ccc(N4CCOCC4)cc3)c2n1 [entospletinib]
How it was run: as §1

Sequence of UniProt Q14657 (Q14657 whole entry, looked up): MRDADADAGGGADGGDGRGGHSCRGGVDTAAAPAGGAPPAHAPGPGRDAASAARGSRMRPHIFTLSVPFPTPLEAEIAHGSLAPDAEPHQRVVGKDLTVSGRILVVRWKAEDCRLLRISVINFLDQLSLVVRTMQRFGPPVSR
Sequence of UniProt Q9BQ69 (Q9BQ69 whole entry, looked up): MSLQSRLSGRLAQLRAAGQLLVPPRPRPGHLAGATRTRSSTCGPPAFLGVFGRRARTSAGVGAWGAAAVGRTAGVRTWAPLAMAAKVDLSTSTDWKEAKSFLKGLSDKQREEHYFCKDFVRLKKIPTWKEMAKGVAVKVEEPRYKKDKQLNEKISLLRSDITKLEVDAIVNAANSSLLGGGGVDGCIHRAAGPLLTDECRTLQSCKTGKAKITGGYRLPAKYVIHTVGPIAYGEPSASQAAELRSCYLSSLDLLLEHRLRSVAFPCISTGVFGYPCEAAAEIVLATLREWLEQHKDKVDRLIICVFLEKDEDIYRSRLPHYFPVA
Sequence of UniProt P27361 (P27361 whole entry, looked up): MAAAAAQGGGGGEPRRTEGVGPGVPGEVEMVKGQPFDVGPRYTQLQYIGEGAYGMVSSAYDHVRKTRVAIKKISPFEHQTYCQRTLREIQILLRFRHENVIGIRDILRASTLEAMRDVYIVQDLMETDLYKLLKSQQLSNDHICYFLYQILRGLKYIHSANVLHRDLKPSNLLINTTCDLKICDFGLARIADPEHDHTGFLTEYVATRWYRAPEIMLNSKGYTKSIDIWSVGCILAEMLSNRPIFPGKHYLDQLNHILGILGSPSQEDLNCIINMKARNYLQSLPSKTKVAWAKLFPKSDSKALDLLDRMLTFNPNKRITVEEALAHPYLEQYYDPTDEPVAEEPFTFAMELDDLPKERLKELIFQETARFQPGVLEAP
Sequence of UniProt Q15013 (Q15013 whole entry, looked up): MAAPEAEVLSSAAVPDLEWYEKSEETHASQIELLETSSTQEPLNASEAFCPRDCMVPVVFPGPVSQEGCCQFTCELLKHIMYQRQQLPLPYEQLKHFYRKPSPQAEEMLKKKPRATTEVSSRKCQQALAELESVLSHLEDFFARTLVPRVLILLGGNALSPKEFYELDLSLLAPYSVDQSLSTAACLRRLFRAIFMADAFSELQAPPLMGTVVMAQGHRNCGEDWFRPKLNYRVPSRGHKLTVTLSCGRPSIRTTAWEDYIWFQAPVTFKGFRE
Sequence of UniProt O14880 (O14880 whole entry, looked up): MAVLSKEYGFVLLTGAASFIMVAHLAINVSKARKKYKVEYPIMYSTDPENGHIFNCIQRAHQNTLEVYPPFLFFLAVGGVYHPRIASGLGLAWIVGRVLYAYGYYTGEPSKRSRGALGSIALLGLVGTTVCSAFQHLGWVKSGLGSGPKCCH
Sequence of UniProt Q9NVC6 (Q9NVC6 whole entry, looked up): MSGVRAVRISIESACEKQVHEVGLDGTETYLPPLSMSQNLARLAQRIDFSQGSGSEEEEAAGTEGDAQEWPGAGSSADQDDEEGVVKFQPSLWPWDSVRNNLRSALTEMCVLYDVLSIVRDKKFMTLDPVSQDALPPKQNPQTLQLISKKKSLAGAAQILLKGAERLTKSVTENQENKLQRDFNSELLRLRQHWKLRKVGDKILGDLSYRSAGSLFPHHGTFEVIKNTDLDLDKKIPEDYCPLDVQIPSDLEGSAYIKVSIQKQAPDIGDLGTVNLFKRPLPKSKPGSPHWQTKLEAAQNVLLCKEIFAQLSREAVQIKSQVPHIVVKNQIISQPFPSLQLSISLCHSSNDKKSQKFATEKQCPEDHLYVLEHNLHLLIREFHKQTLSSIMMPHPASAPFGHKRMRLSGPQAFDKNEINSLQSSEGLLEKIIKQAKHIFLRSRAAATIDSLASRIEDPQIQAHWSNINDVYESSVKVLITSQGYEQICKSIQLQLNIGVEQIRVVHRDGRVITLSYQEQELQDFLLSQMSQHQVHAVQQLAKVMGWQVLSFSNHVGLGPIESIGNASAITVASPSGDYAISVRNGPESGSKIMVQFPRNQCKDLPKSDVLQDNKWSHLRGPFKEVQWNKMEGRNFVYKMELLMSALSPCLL
Sequence of UniProt Q9BTT4 (Q9BTT4 whole entry, looked up): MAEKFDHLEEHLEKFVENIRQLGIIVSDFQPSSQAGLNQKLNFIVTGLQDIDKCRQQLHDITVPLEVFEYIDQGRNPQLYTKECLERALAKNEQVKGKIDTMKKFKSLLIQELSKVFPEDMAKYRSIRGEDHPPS
Sequence of UniProt Q96II8 (Q96II8 whole entry, looked up): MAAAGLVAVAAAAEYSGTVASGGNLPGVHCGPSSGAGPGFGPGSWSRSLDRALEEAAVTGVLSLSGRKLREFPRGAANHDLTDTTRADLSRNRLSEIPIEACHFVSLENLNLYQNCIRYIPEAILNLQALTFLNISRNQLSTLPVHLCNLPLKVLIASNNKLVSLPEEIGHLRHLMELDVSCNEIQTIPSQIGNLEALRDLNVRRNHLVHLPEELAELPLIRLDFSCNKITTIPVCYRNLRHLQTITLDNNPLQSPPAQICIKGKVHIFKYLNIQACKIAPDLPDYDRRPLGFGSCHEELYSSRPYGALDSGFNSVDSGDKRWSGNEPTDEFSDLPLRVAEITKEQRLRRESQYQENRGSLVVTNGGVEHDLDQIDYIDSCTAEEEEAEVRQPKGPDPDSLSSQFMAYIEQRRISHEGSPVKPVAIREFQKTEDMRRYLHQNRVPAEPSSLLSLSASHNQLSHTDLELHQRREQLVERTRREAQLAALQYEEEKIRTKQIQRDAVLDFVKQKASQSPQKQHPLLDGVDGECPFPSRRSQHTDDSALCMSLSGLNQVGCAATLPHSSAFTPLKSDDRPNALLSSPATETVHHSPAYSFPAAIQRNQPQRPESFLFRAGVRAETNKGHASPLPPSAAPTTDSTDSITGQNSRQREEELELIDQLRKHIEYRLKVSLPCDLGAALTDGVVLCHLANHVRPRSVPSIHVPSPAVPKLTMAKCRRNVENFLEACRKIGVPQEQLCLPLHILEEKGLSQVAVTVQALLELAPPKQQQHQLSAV
Sequence of UniProt Q9H089 (Q9H089 whole entry, looked up): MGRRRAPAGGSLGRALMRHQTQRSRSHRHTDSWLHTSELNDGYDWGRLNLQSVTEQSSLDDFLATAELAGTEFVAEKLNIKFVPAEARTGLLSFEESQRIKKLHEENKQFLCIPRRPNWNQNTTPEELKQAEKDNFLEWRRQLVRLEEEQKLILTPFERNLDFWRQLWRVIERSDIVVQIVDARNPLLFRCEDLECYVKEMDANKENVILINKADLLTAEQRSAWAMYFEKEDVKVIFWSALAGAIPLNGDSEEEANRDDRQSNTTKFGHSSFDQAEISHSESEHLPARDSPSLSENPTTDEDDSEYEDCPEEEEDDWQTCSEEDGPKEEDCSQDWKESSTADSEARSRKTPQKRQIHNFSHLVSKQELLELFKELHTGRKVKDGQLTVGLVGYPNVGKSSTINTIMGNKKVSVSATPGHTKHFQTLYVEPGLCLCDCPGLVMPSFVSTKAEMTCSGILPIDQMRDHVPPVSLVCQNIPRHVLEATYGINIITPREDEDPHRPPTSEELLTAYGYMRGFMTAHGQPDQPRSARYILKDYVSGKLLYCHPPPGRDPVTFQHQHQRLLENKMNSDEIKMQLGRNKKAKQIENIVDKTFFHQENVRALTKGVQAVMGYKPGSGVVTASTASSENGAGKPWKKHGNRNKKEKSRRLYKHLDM
Sequence of UniProt O95777 (O95777 whole entry, looked up): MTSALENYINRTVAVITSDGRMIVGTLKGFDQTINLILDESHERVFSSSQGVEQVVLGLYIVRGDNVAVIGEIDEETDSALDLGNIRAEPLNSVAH
Sequence of UniProt Q9UBU8 (Q9UBU8 whole entry, looked up): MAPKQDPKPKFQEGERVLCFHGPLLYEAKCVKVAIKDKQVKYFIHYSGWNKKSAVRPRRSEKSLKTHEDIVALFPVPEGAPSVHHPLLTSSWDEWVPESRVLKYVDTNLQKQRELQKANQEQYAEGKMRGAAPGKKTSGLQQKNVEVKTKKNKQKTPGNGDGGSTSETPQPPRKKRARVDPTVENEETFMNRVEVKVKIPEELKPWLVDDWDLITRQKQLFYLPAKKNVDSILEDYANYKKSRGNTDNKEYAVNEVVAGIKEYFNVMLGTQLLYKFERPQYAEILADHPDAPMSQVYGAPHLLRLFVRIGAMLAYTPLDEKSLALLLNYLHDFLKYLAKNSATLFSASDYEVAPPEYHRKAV
Sequence of UniProt Q6ZWT7 (Q6ZWT7 whole entry, looked up): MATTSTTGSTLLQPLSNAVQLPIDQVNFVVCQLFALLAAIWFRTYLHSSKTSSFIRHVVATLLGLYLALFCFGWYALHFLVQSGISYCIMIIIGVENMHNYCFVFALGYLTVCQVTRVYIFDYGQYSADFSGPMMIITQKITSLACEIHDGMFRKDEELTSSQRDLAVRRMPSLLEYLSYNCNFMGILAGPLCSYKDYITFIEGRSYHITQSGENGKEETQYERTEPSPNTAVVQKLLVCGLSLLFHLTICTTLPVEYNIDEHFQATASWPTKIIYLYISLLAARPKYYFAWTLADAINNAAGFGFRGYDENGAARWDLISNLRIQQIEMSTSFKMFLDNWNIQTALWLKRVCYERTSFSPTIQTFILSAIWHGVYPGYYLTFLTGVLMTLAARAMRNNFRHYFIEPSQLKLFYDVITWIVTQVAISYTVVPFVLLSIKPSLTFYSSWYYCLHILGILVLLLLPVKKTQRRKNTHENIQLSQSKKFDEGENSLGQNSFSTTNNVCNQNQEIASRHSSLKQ
Sequence of UniProt P34949 (P34949 whole entry, looked up): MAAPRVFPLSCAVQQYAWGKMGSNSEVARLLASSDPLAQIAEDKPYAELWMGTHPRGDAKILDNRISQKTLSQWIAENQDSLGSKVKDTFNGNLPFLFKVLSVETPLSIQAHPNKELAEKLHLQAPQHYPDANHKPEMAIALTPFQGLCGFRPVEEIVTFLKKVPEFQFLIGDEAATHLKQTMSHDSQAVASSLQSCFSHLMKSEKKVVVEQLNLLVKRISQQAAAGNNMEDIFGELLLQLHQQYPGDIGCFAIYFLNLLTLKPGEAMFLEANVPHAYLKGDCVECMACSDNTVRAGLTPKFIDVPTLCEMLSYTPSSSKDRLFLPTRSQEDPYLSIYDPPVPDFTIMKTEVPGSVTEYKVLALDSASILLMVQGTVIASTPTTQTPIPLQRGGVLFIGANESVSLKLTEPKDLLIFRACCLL

| Target | log2 fold change [1] | log2 fold change [2] | log2 fold change [3] | log2 fold change [4] | log2 fold change [5] | log2 fold change [6] | log2 fold change [7] | log2 fold change [8] | log2 fold change [9] | log2 fold change [10] | log2 fold change [11] | log2 fold change [12] | log2 fold change [13] | log2 fold change [14] | log2 fold change [15] |
| --- | --- | --- | --- | --- | --- | --- | --- | --- | --- | --- | --- | --- | --- | --- | --- |
| MICU2 (UniProt Q8IYU8) | -0.052 | 0.02 | -0.026 | 0.048 | -0.015 | -0.03 | -0.043 | 0.07 | 0.105 | -0.009 | 0.012 | -0.179 | 0.031 | -0.009 | -0.089 |
| MGST3 (UniProt O14880) | 0.024 | 0.016 | 0.029 | -0.019 | -0.062 | 0.016 | -0.014 | 0.009 | -0.013 | -0.031 | -0.025 | 0.128 | 0 | 0.033 | 0.041 |
| MACROD1 (UniProt Q9BQ69) | 0.036 | -0.099 | -0.066 | 0.021 | 0.055 | -0.083 | 0.005 | 0.022 | -0.006 | -0.024 | 0.11 | -0.363 (active) | 0.04 | 0.05 | 0.047 |
| MAP1S (UniProt Q66K74) | 0.007 | -0.022 | -0.007 | -0.009 | 0.009 | -0.006 | 0.02 | 0.026 | 0 | 0 | 0.006 | -0.242 (active) | -0.004 | -0.025 | 0.01 |
| LAGE3 (UniProt Q14657) | -0.065 | 0.186 | 0.006 | -0.055 | 0.021 | -0.03 | 0.1 | 0.013 | 0.017 | 0.084 | 0.045 | -0.085 | -0.016 | -0.041 | -0.043 |
| LSM8 (UniProt O95777) | 0.132 | 0 | 0.012 | 0.045 | 0.004 | -0.043 | 0.048 | -0.02 | -0.035 | 0.033 | -0.052 | 0.063 | -0.011 | 0.009 | 0.028 |
| MAPK3 (UniProt P27361) | 0.009 | 0.272 (active) | -0.026 | 0.141 | -0.019 | 0.016 | -0.013 | 0.022 | 0.094 | -0.003 | -0.016 | -0.005 | 0.02 | 0.038 | -0.013 |
| MRPL28 (UniProt Q13084) | 0.03 | -0.111 | -0.013 | -0.037 | 0.051 | -0.031 | 0.149 | 0.057 | 0.015 | -0.058 | 0.002 | -0.037 | 0.022 | 0.044 | 0.129 |
| MPI (UniProt P34949) | 0.002 | -0.02 | -0.035 | 0.019 | -0.022 | -0.025 | 0.009 | 0.029 | 0.016 | -0.026 | 0.013 | 0.049 | -0.047 | -0.007 | -0.017 |
| MBOAT2 (UniProt Q6ZWT7) | -0.006 | -0.095 | -0.178 | 0.024 | -0.027 | -0.042 | 0.12 | 0.011 | 0.03 | -0.012 | -0.017 | 0.13 | 0.024 | 0.005 | -0.092 |
| MAPK6 (UniProt Q16659) | -0.065 | 0.085 | 0.032 | 0.05 | 0.039 | -0.003 | -0.081 | 0.055 | 0.017 | -0.028 | -0.04 | -0.033 | 0.033 | 0.035 | 0.024 |
| LRCH3 (UniProt Q96II8) | -0.003 | -0.029 | -0.095 | 0.064 | 0.038 | -0.16 | -0.029 | -0.005 | 0.011 | -0.025 | 0.053 | -0.535 (active) | 0.048 | -0.03 | -0.009 |
| LRPPRC (UniProt P42704) | -0.019 | -0.004 | -0.062 | 0.012 | 0.056 | -0.003 | -0.027 | 0.052 | 0.047 | 0.004 | -0.004 | -0.259 (active) | 0.072 | 0.023 | 0.035 |
| LZTR1 (UniProt Q8N653) | 0.016 | 0.014 | -0.063 | -0.068 | 0.008 | -0.029 | -0.036 | 0.099 | -0.033 | -0.019 | -0.022 | -0.472 (active) | 0.005 | 0.013 | 0.055 |
| LSG1 (UniProt Q9H089) | 0.003 | 0.015 | 0.102 | 0.026 | 0.137 | -0.091 | -0.004 | 0.115 | -0.014 | 0.032 | -0.074 | -0.052 | 0.043 | 0.096 | 0.139 |
| MED17 (UniProt Q9NVC6) | -0.011 | 0.036 | -0.033 | -0.116 | -0.014 | -0.033 | -0.075 | 0.019 | 0.038 | 0.005 | -0.051 | -0.392 (active) | -0.008 | -0.006 | 0.083 |
| MRPL12 (UniProt P52815) | 0.032 | -0.01 | 0.034 | 0.099 | -0.013 | 0.084 | 0.031 | -0.023 | -0.022 | -0.006 | -0.07 | 0.116 | -0.023 | 0 | -0.152 |
| MAD2L1BP isoform 3 (UniProt Q15013) | -0.028 | 0.108 | 0.016 | -0.007 | -0.026 | -0.066 | 0.018 | -0.019 | 0.048 | -0.056 | -0.026 | -0.299 (active) | -0.019 | 0.008 | 0 |
| MED10 (UniProt Q9BTT4) | 0.042 | -0.012 | 0.031 | -0.021 | 0.043 | 0.04 | -0.066 | -0.082 | 0.025 | -0.045 | -0.001 | -0.04 | -0.085 | 0.021 | -0.349 (active) |
| KNOP1 (UniProt Q1ED39) | -0.09 | 0.055 | -0.028 | -0.095 | -0.001 | -0.169 | -0.01 | 0.007 | 0.048 | -0.062 | 0.019 | 0.063 | 0.005 | 0.03 | -0.035 |
| MORF4L1 isoform 2 (UniProt Q9UBU8) | 0.037 | 0.069 | -0.013 | -0.009 | 0 | 0 | -0.009 | -0.007 | -0.008 | -0.018 | 0.013 | 0.058 | -0.002 | 0.015 | 0.018 |
